Data as given in the supplement of paper PMC11732987, “Enantioselective OTUD7B fragment discovery through chemoproteomics screening and high-throughput optimisation” (Communications Chemistry, 2025).

Key:
Assay in all cases: log2 ratio of Biotin-Ahx-Ub-VS probe labelling (fragment/DMSO); higher = less target engagement (more negative = stronger competition), active = hit call of the paper (q ≤ 0.05, log2 ratio ≤ -1)
Details in all cases: compound concentration: 200 uM; treatment time: 3 h
USP42 = target: T1, USP42 (UniProt Q9H9J4)
T1 sequence (whole entry): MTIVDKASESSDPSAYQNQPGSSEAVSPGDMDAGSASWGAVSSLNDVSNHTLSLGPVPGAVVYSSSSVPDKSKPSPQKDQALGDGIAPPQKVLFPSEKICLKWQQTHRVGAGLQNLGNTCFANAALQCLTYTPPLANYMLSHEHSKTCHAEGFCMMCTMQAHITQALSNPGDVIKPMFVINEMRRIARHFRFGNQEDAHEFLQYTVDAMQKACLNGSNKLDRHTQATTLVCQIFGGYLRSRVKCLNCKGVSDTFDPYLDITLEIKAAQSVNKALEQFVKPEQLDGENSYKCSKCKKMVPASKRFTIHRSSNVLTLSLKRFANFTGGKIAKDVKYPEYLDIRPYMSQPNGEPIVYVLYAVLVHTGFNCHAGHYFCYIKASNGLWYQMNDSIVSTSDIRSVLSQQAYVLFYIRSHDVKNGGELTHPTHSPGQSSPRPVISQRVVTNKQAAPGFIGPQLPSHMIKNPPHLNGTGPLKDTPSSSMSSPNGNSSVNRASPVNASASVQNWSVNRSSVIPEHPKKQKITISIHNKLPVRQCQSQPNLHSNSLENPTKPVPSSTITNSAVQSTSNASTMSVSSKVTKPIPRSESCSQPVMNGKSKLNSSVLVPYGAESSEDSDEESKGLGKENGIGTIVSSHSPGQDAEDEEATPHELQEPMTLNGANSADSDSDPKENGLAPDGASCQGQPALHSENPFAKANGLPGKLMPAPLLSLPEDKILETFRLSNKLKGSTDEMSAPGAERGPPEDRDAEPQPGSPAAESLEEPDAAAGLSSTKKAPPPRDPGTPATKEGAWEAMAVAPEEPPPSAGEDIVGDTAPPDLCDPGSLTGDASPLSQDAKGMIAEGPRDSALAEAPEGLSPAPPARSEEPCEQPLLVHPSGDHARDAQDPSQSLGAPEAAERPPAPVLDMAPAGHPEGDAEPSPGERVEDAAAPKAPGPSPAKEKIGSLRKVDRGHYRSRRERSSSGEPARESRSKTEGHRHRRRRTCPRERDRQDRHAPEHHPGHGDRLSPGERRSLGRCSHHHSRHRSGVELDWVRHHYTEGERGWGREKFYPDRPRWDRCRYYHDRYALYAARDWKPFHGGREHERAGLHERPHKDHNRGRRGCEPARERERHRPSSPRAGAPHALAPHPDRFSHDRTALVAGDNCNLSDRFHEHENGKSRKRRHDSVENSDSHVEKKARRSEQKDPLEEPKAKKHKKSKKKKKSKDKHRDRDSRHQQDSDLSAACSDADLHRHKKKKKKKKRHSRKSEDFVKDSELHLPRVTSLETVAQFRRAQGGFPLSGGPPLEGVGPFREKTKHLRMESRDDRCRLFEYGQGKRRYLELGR
Procedure, shortened: (§1)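 Each value is an average log2 ratio of fragment to vehicle, tested by unpaired t-test. The underlying Spectronaut label-free quantities were global-median-normalised, and only proteins with ≥2 unique peptides were included. Triplicate HEK293T lysate samples (495 µg) were exposed to fragment at 200 µM or vehicle for 3 h, then to Biotin-Ahx-Ub-VS at 0.5 µM final for 1 h, before NeutrAvidin enrichment of labelled DUBs, LysC and trypsin digestion, and diaPASEF LC-MS/MS.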

USP46 = USP46 (UniProt P62068)
Procedure, shortened: as §1

USP47 = target: T2, USP47 (UniProt Q96K76)
T2 sequence (whole entry): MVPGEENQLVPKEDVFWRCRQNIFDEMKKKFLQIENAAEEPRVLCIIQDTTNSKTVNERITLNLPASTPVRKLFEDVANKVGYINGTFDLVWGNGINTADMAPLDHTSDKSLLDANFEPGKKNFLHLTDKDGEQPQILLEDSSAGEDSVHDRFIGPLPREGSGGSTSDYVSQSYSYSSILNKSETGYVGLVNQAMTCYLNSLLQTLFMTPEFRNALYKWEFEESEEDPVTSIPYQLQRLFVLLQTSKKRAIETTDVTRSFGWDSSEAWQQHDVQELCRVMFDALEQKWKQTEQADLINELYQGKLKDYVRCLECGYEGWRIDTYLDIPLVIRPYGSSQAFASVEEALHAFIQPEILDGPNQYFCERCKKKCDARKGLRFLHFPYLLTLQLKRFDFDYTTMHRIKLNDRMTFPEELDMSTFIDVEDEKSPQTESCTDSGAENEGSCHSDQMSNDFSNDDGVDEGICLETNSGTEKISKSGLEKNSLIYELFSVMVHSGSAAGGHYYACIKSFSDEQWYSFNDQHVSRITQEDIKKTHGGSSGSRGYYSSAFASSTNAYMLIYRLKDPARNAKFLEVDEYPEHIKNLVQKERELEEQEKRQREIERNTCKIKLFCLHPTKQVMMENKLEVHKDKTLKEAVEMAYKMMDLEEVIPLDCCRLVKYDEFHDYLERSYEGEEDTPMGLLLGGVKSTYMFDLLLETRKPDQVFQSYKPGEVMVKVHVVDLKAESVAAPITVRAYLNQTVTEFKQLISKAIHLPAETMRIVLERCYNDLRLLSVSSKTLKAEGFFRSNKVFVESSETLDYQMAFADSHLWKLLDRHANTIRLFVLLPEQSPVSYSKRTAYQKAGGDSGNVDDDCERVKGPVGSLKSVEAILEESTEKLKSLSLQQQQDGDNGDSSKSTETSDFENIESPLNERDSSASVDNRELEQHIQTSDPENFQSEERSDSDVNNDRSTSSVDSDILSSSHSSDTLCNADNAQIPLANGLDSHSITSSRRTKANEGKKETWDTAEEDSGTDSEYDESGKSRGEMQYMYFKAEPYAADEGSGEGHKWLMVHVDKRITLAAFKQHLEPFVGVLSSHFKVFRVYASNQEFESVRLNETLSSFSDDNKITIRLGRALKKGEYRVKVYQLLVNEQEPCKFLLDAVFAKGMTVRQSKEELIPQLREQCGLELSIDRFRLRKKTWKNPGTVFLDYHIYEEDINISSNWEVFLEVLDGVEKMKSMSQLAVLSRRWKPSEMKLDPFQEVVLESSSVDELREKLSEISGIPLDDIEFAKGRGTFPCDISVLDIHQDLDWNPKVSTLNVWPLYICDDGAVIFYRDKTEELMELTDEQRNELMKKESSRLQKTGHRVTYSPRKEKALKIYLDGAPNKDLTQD
Procedure, shortened: as §1

USP48 = target: T3, USP48 (UniProt Q86UV5)
T3 sequence (whole entry): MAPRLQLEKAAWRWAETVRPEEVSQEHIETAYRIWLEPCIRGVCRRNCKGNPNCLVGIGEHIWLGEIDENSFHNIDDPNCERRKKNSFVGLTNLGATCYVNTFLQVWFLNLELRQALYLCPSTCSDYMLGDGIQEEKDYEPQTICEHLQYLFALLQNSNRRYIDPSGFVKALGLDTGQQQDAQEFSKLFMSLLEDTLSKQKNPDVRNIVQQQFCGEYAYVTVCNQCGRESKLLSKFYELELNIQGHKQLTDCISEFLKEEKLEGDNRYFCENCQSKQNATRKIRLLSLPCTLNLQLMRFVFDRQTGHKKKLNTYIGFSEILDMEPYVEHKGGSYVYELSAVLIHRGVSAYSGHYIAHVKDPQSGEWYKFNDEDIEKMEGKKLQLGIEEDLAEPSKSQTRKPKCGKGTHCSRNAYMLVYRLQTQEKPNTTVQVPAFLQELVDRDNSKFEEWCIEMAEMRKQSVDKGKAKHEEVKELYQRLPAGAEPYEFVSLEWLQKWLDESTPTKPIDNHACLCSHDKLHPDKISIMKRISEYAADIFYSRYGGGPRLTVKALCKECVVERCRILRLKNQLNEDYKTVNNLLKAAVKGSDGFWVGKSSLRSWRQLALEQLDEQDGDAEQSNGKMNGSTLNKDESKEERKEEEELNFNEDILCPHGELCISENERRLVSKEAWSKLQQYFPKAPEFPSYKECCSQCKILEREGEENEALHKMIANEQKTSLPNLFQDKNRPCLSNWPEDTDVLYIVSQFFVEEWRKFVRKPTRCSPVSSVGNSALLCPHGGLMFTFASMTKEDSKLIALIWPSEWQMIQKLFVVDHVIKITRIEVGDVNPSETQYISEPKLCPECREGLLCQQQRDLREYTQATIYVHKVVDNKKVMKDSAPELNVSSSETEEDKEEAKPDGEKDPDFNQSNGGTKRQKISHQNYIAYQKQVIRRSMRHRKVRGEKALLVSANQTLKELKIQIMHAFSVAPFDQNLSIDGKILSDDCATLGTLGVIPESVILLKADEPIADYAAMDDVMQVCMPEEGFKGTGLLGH
Procedure, shortened: as §1

USP5 = target: T4, USP5 (UniProt P45974)
T4 sequence (whole entry): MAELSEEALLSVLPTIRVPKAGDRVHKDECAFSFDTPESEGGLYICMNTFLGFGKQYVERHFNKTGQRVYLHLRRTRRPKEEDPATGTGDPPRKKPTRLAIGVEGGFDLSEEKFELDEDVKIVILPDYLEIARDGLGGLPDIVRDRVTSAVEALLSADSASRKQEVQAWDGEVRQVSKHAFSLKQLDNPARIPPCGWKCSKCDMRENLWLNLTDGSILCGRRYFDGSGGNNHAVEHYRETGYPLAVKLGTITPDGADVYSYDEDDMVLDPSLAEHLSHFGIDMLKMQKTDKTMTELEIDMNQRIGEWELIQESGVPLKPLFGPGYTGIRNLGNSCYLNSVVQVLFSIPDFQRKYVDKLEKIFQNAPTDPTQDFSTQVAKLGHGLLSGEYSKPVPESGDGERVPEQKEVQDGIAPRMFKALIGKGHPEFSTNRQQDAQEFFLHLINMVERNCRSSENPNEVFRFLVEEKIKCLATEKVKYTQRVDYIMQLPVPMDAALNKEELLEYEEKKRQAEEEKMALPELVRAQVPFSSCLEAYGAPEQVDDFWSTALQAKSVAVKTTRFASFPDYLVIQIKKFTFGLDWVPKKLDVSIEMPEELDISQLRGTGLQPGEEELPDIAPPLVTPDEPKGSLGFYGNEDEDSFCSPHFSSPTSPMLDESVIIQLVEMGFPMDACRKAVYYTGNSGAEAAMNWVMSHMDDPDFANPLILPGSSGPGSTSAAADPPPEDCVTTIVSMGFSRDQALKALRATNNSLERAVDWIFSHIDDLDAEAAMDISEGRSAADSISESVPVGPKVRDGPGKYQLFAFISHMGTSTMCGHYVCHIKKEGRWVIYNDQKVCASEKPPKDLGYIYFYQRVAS
Procedure, shortened: as §1

USP54 = USP54 (UniProt Q70EL1)
Procedure, shortened: as §1

USP7 = USP7 (UniProt Q93009)
Procedure, shortened: as §1

USP8 = target: T5, USP8 (UniProt P40818)
T5 sequence (whole entry): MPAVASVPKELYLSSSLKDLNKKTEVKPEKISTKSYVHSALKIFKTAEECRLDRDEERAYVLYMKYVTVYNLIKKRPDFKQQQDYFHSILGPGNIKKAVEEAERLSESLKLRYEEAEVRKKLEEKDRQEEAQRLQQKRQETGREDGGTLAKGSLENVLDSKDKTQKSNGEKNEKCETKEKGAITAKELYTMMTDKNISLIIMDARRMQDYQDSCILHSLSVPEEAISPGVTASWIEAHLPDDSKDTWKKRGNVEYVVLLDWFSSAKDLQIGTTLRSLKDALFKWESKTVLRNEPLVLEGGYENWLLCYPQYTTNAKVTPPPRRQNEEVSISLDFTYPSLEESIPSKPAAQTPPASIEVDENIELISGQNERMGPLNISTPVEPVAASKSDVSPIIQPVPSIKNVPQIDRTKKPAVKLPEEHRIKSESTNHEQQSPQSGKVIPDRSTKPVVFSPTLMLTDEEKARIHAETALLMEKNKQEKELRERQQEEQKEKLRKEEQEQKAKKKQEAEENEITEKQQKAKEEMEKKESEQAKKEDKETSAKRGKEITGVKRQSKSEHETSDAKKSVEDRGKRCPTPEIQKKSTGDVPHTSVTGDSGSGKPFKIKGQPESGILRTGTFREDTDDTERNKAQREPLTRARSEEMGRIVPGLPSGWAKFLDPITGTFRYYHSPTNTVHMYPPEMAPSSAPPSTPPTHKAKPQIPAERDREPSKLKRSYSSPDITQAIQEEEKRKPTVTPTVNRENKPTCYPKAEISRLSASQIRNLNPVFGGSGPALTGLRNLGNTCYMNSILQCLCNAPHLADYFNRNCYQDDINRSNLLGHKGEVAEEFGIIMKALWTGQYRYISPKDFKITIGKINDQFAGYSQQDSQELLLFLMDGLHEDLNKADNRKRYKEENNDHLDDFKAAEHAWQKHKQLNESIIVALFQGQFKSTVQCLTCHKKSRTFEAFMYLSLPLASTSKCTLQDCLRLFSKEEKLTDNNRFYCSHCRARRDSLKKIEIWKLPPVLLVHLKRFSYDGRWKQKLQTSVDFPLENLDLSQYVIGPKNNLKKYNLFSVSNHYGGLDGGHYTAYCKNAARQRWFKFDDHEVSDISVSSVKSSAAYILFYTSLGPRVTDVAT
Procedure, shortened: as §1

USP9X = USP9X (UniProt Q93008)
Procedure, shortened: as §1

UniProt O00487 = target: UniProt O00487
Procedure, shortened: as §1

Measured: log2 ratio of Biotin-Ahx-Ub-VS probe labelling

Chain of USP46 (P62068 whole entry): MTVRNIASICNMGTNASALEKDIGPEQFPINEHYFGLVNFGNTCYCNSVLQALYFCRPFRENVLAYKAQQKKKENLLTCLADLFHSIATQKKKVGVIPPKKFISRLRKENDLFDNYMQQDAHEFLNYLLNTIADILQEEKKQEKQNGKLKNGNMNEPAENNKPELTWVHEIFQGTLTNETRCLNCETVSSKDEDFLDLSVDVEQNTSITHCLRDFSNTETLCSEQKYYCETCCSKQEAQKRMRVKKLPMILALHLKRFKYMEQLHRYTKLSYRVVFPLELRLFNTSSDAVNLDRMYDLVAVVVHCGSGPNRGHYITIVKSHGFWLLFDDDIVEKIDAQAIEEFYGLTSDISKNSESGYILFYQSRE
Chain of USP7 (Q93009 whole entry, looked up): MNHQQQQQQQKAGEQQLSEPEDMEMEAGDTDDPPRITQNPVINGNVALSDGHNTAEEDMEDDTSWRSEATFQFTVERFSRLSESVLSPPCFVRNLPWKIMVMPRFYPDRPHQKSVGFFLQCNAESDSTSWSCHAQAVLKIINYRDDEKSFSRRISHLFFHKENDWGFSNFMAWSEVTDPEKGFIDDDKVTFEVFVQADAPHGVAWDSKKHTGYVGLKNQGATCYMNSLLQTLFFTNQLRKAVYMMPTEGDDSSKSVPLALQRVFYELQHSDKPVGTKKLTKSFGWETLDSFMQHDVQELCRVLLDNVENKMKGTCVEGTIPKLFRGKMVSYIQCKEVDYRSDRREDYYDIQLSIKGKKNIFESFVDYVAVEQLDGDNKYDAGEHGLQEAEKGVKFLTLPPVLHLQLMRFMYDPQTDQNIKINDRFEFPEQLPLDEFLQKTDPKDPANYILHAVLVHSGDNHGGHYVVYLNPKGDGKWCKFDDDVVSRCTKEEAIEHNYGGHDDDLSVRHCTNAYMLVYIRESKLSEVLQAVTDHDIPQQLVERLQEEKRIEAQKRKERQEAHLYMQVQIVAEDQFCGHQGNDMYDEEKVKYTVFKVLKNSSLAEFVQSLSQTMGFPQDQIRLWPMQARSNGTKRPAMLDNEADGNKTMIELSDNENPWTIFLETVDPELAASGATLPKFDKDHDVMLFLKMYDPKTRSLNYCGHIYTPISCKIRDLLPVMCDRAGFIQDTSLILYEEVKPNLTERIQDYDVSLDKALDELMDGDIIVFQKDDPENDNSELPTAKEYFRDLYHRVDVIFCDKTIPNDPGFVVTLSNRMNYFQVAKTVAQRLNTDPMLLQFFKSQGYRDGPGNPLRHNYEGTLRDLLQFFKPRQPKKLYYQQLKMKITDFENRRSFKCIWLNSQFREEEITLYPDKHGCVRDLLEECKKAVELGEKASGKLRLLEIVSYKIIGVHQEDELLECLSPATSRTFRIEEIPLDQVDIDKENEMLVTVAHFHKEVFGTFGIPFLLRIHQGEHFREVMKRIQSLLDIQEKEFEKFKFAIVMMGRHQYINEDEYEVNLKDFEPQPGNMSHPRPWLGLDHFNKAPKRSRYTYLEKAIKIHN
Chain of USP54 (Q70EL1 whole entry): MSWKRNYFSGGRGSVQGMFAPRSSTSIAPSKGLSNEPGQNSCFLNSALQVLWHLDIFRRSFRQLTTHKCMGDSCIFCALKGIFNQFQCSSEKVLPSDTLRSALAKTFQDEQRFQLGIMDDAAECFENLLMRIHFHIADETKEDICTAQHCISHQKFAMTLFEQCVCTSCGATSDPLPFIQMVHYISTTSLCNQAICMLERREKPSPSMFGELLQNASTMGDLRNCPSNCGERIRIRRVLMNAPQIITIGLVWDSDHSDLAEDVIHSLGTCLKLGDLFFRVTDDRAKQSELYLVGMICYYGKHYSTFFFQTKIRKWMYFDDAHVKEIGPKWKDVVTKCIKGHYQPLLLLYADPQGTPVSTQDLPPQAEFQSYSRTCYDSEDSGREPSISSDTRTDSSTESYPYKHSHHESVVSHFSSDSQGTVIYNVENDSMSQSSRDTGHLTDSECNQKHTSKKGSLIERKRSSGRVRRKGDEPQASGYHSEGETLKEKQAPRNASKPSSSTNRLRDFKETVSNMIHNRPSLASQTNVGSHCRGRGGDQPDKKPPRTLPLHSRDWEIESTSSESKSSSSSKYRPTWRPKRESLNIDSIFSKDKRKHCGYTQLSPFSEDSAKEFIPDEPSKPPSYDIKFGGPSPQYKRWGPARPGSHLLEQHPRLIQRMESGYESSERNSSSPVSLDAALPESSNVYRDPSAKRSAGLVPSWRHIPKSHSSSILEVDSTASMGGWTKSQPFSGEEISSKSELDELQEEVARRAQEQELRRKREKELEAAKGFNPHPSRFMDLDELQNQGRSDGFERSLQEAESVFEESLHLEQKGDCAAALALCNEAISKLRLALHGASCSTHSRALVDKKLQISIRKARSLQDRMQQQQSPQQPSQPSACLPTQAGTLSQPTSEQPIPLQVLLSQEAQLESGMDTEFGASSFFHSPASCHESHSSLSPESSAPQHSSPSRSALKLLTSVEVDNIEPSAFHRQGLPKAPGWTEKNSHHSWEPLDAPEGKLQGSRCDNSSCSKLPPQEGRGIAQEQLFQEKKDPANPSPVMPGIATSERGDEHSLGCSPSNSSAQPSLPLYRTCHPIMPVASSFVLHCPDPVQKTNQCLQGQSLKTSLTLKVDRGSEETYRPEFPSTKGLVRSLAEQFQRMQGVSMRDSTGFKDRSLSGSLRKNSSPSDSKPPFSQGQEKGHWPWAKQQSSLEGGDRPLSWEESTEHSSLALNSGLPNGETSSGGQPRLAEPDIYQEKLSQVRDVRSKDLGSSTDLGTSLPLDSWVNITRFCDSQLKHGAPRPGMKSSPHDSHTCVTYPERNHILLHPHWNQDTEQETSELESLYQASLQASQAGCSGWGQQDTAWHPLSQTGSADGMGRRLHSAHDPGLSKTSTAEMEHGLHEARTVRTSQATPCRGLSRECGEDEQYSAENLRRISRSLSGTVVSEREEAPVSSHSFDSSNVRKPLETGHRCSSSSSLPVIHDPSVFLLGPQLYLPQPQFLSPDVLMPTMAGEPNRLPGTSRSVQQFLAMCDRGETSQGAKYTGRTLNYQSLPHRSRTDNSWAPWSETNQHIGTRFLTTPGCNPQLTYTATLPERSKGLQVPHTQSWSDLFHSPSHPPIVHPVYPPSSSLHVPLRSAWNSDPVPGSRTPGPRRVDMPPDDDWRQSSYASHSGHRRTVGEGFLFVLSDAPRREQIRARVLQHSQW
Chain of UniProt O00487 (O00487 whole entry): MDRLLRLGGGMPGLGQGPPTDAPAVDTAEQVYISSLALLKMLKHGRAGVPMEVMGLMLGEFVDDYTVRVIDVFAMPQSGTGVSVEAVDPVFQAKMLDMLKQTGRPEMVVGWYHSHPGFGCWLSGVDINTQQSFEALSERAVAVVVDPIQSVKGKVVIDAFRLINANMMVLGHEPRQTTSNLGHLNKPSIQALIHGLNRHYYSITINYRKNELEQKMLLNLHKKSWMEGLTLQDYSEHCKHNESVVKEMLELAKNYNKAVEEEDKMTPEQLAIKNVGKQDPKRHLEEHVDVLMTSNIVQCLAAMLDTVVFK

O=C(CCl)N1CCC(S(=O)(=O)c2ccc(F)cc2)CC1
inactive: USP42 -0.133 | USP46 -0.0321 | USP47 -0.145 | USP48 -0.355 | USP5 0.248 | USP54 0.501 | USP7 -0.535 | USP8 -0.0595 | USP9X -0.118 | UniProt O00487 0.043
